Here are results for 23 molecules from PMC4336329 (PLoS ONE, 2015).

The whole screen tested about 310,000 compounds, of which about 14,000 (4.5%) showed an effect of 50% or more. The effect is printed as a negative number. Many of the other results were omitted from the sample, so strong results are more common in it than they were.
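Further: peak tail current of the secondary pulse compared with the same well before compound.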

The assay deals with human ether-à-go-go-related gene (hERG) potassium channel (human, UniProt Q12809). The experiment in a line: primary screen, population patch clamp on CHO cells stably expressing hERG; higher = less effect of the substance.
human ether-à-go-go-related gene (hERG) potassium channel, sequence (Q12809 whole entry, looked up): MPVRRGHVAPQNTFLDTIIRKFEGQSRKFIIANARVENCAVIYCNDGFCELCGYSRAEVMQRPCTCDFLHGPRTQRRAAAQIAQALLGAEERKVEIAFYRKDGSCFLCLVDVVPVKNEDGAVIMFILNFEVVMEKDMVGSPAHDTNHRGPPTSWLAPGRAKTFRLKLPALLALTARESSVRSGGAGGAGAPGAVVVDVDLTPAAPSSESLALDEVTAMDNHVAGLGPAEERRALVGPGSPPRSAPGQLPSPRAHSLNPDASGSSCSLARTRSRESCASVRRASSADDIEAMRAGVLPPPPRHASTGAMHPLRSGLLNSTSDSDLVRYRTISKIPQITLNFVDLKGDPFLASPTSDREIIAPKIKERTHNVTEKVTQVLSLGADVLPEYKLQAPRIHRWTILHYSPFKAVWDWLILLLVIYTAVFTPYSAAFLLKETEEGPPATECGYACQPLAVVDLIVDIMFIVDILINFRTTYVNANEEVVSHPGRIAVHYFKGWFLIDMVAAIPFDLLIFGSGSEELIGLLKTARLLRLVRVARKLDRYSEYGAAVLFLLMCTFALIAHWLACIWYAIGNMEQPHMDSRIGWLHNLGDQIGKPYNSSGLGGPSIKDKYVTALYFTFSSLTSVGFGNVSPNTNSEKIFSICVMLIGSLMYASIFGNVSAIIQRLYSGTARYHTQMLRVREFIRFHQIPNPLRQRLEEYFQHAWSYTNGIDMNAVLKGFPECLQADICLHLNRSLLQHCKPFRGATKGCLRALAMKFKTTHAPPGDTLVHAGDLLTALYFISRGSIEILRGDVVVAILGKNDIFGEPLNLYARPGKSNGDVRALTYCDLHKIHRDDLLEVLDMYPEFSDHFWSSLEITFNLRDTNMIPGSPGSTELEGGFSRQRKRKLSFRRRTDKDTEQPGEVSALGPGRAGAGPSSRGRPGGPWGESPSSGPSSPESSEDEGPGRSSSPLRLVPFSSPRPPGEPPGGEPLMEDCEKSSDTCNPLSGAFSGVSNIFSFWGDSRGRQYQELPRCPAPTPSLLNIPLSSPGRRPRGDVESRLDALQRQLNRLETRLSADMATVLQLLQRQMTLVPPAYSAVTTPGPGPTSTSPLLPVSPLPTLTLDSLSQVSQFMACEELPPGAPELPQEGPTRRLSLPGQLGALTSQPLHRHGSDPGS
Consider `CCOc1ccc(C(=O)Nc2ccc(S(=O)(=O)Nc3cc(C)on3)cc2)cc1`, for which the “hERG current change (%, negative = inhibition) at 10uM” value was found to be -9.73%.

In the case of `C[C@H]1CN=C(Nc2ccccc2)N1CCc1ccc(F)cc1`, the “hERG current change (%, negative = inhibition) at 10uM” value was -46.3%.

Turning to `COC(=O)c1ccccc1S(=O)(=O)N1CCC(C(=O)OCc2cccc(OC)c2OC)CC1`, the “hERG current change (%, negative = inhibition) at 10uM” value stood at -13.5%.

Take `c1ccc(CNc2ncnc3sc4c(c23)CCCC4)nc1`: the “hERG current change (%, negative = inhibition) at 10uM” value amounted to -27.4%.

With `CC1CCCCN1CCNC(=O)C1CCN(S(=O)(=O)c2cccc3nsnc23)CC1` (centres unmarked), the “hERG current change (%, negative = inhibition) at 10uM” value came to 2.44%.

Turning to `COc1cccc2cc(C(=O)C3=C(O)C(=O)N(c4cc(C)on4)C3c3cccs3)oc12` (centres unmarked), the “hERG current change (%, negative = inhibition) at 10uM” value is listed as 22.9%.

For `Cc1cc(C(=O)N2CCc3c([nH]c4ccccc34)C2c2c(F)cccc2Cl)no1` (centres unmarked), the “hERG current change (%, negative = inhibition) at 10uM” value is reported as 5.46%.

For `O=P(O)(O)O.c1ccc(CSCCc2ccncc2)cc1`, the “hERG current change (%, negative = inhibition) at 10uM” value amounted to -5.48%.

As to `Cc1cc(-c2nn(-c3ccccc3F)cc2CNCCc2cnccn2)c(C)s1`, the “hERG current change (%, negative = inhibition) at 10uM” value is -52.3%.

Take `COc1ccc(/C=C(\NC(=O)c2ccccc2)C(=O)NCCC(=O)O)cc1`: the “hERG current change (%, negative = inhibition) at 10uM” value is given as 26.3%.

As to `CCC(C)(C)NC(=O)C(c1cccnc1)N(C(=O)c1csnn1)c1ccc(C)cc1` (centres unmarked), the “hERG current change (%, negative = inhibition) at 10uM” value was 10.6%.

`CC(Sc1nc2cc([N+](=O)[O-])ccc2n1-c1cccc(C(F)(F)F)c1)C(=O)NC(N)=O` (centres unmarked): the “hERG current change (%, negative = inhibition) at 10uM” value was found to be 13.6%.

With `CC(=O)Nc1ccc(CN2CCCCCCC2)cc1`, the “hERG current change (%, negative = inhibition) at 10uM” value is recorded as -4.11%.

As to `CCOc1ccc2[nH]c(=O)c(CN(Cc3cccnc3)C(=O)Nc3ccccc3OC)cc2c1`, the “hERG current change (%, negative = inhibition) at 10uM” value is -6.63%.

As to `Cc1ccc(C2=NS(=O)(=O)N(C)C(C(=O)NCc3ccco3)=C2)cc1`, the “hERG current change (%, negative = inhibition) at 10uM” value is listed as -58.4%.

On to `O=C(CCCN1C(=O)c2ccccc2C1=O)N1CCc2ccccc2C1`, for which the “hERG current change (%, negative = inhibition) at 10uM” value stood at -27.2%.

As for `O=C(CN1CCN(c2ccccn2)CC1)Nc1cc(C(F)(F)F)ccc1Cl`, the “hERG current change (%, negative = inhibition) at 10uM” value is reported as -3.6%.

`CC(=O)NC1CC2CCCC(C1)N2CC(=O)Nc1ccccc1` (centres unmarked): the “hERG current change (%, negative = inhibition) at 10uM” value worked out at 4.65%.

As for `S=c1[nH]nc(COc2ccccc2)n1/N=C/c1ccc(Cl)cc1`, the “hERG current change (%, negative = inhibition) at 10uM” value was 22.4%.

With `COc1cccc(CCNCc2ccc(SC)cc2)c1.O=C(O)C(=O)O`, the “hERG current change (%, negative = inhibition) at 10uM” value was -67.7%.

Turning to `O=C(NC1CC1)C1=C[C@H](c2ccc(C(F)(F)F)cc2)C[C@H](OCc2ccc(CO)cc2)O1`, the “hERG current change (%, negative = inhibition) at 10uM” value is -42.7%.

Consider `Cc1ccc(SCCC(=O)NCc2ccco2)cc1`, for which the “hERG current change (%, negative = inhibition) at 10uM” value is reported as -3.96%.

As to `O=C(CCn1nc(-c2ccc(Cl)cc2)ccc1=O)NCc1ccccn1`, the “hERG current change (%, negative = inhibition) at 10uM” value came to -32%.
